Inconclusive results are not listed. The source made the active and inactive calls. Unless noted, the call rests on the fitted dose curve.

The nature of assay [1]: Nuclear factor erythroid 2-related factor 2/antioxidant responsive element (Nrf2/ARE) small molecule agonists: qHTS cell viability counter screen in human keratinocytes (AID 1919968; active means well fitted curve in the direction sought with a large enough effect in the repeat runs; an effect the other way counts as inactive or inconclusive; further: nearly all actives have a fitted effect of over 55% in size). Summed up: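 Seed 1,500 KeratinoSens cells per well, then incubate 5 h at 37 C/5% CO2. Add compounds in DMSO and incubate 23 h. Add CellTiter-Fluor, wait 1 h and read fluorescence.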
Background: qHTS replaces the single test concentration by a dilution series.

A short description of assay [2]: Nuclear factor erythroid 2-related factor 2/antioxidant responsive element (Nrf2/ARE) small molecule agonists: luciferase reporter gene qHTS assay in human keratinocytes (AID 1919969). Further: nearly all actives have a fitted effect of over 35% in size. Further: potency means the concentration at half of the fitted maximal effect. On the technique in general: A reporter such as luciferase makes a cellular process visible.
In assay [3] the target is Gonadotropin-releasing hormone receptor (Homo sapiens) (UniProt P30968). Briefly: Human gonadotropin-releasing hormone receptor (GnRHR) small molecule agonists, calcium flux assay in GnRHR-HEK293 cells (AID 1920063). Further: nearly all actives have a fitted effect of over 35% in size. In a few lines: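 Cells: HEK293 stably expressing human GnRHR. Steps: overnight (18 h) culture, 1 h calcium dye loading at 37 C, compound addition, kinetic fluorescence read at 480/540 nm. Each compound tested at 15 concentrations in triplicate.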
A general note: Calcium flux is commonly read through the fluorescence of an indicator in the cells.

Assay [4] has as its target KiSS-1 receptor (Homo sapiens) (UniProt Q969F8). The experiment in a line: Human kisspeptin (KISS1R) small molecule agonists, calcium flux assay in KISS1R-HEK293 cells (AID 1920064; active means well fitted curve in the direction sought with a large enough effect in the repeat runs; an effect the other way counts as inactive or inconclusive). In a few lines: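 Cells plated and incubated 18 h; dye added, 1 h at 37 C; compounds in DMSO pinned in; signal read at 480/540 nm every second for 3 min. Each compound tested at 15 concentrations in triplicate.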

Assay [5] is described as follows: G protein-coupled receptor (GPCR) small molecule agonists, calcium flux assay: HEK293 wild type cell line counter screen (AID 1920065). Summed up: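 Counter-screen of the Tox21 10K library for non-specific calcium release: dye-loaded cells received compounds in DMSO and were monitored by kinetic fluorescence (480/540 nm, 3 min). Fifteen concentrations, run in triplicate.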

A short description of assay [6]: p53 small molecule agonists, cell-based qHTS assay with human liver microsomes (AID 1963577).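 Further: p53 response element beta-lactamase reporter cells with liver microsomes plus NADPH.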 Summed up: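 Metabolically competent format: test substances, human liver microsomes and NADPH (both 0.5 mg/mL final) incubated with p53RE-bla cells 16 h at 37 C. Beta-lactamase reporter signal then quantified by fluorescence.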
The nature of assay [7]: p53 small molecule agonists, cell-based qHTS assay with rat liver microsomes (AID 1963578). In a few lines: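 Each plate received p53RE-bla cells, then compound, then rat liver microsomes and NADPH (both 0.5 mg/mL final). Plates were held 16 h at 37 C, and beta-lactamase activity was detected with LiveBLAzer over 2 h.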
Assay [8] can be described thus: p53 small molecule agonists, cell-based qHTS assay with human liver microsomes: qHTS cell viability counter screen (AID 1963579). Further: nearly all actives have a fitted effect of over 45% in size. Summed up: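 Tox21 library compounds, delivered from DMSO stocks, were tested on p53RE-bla cells together with 0.5 mg/mL human liver microsomes and 0.5 mg/mL NADPH (final) over 16 h at 37 C; CellTiter-Glo luminescence served as the cytotoxicity measure.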

Assay [9] can be described thus: p53 small molecule agonists, cell-based qHTS assay with rat liver microsomes: qHTS cell viability counter screen (AID 1963580). Further: nearly all actives have a fitted effect of over 45% in size. Summed up: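 HCT-116 p53RE-bla, 4,000 cells/well, 5 h pre-incubation; cpd + rat liver microsomes 0.5 mg/mL + NADPH 0.5 mg/mL (final); 16 h, 37 C; CellTiter-Glo, 30 min RT; luminescence.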
Assay [10] can be described thus: p53 small molecule agonists, cell-based qHTS assay: qHTS cell viability counter screen (AID 1963581). Further: nearly all actives have a fitted effect of over 45% in size. In a few lines: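 Cells: HCT-116 with p53 response element-driven beta-lactamase. Treatment: 16 h, 37 C, compounds in DMSO. Read: CellTiter-Glo luminescence after 30 min RT.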
Assay [11] has as its target 5-hydroxytryptamine receptor 2A (Homo sapiens) (UniProt P28223). The experiment in a line: 5-hydroxytryptamine receptor 2A (HTR2A) small molecule agonists, cell-based qHTS assay (AID 1963587). Further: nearly all actives have a fitted effect of over 30% in size. Further: potency means the concentration at half of the fitted maximal effect. In a few lines: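 Kinetic calcium-flux fluorescence (2 min, 1 sec intervals) after compound addition in agonist mode. HTR2A-CHO cells were cultured 18 h, then dye-loaded 1 h at 37 C.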

Assay [12] concerns the target Muscarinic acetylcholine receptor M1 (Homo sapiens) (UniProt P11229). The experiment in a line: Cholinergic receptor muscarinic 1 (CHRM1) small molecule antagonists, cell-based qHTS assay (AID 1963588). Further: nearly all actives have a fitted effect of over 40% in size. Summed up: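 CHRM1-CHO calcium-flux assay, antagonist mode. Cells were seeded 18 h, dye-loaded 1 h at 37 C and given compound for 5 min at RT, then acetylcholine was added at 50nM. FDSS fluorescence was read 3 min; 15 concentrations, three runs.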

The target is the same in assay [13]. The experiment in a line: Cholinergic receptor muscarinic 1 (CHRM1) small molecule agonists, cell-based qHTS assay (AID 1963589). Further: nearly all actives have a fitted effect of over 35% in size. Summed up:
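Agonist-mode qHTS in CHO cells stably carrying human muscarinic M1. Intracellular calcium is tracked by fluorescence every second after compound transfer; each compound runs at 15 concentrations in three independent runs.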

Assay [14] in a line: cAMP Responsive Elements (CRE) small molecule agonists, cell-based qHTS assay (AID 1963590). In a few lines:
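Agonist mode qHTS in CRE-bla HEK 293T cells: compounds dosed from DMSO for 3 h at 37 C/5% CO2, followed by LiveBLAzer B/G FRET substrate for 2 h at room temperature.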

A short description of assay [15]: cAMP Responsive Elements (CRE) small molecule antagonists, cell-based qHTS assay (AID 1963591; active means well fitted inhibition curve with a large enough effect in the signal ratio in the repeat runs, not every such curve was filed as active; the % refers to the signal ratio). In a few lines:
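Antagonist mode: test compounds are co-incubated with the adenylyl cyclase activator NKH477 (0.25 uM final) on CRE-bla HEK293T cells for 3 h at 37 °C, followed by LiveBLAzer substrate loading.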

Assay [16] concerns the target Beta-2 adrenergic receptor (Homo sapiens) (UniProt P07550). Briefly: Adrenergic beta2 receptor (ADRB2) small molecule antagonists, cell-based qHTS assay (AID 1963592). Further: series mostly up to about 92 µM; nearly all actives have a fitted effect of over 50% in size. Summed up: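 Cells (CHO, stable ADRB2 overexpression) incubated 18-20hr at 37C; compounds added from DMSO; agonist mix (1nM isoproterenol, 100uM IBMX, 25uM Ro-20-1724) added; 0.5hr RT; d2-cAMP and anti-cAMP-cryptate added; 1hr RT; 665/615 nm read.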

The target is the same in assay [17]. The experiment in a line: Adrenergic beta2 receptor (ADRB2) small molecule agonists, cell-based qHTS assay (AID 1963593).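 Further: CHO cells stably overexpressing human ADRB2.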 Summed up: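 CHO cells stably over-expressing ADRB2 were plated overnight at 37C, then dosed with compounds plus a stimulation mix containing 100uM IBMX and 25uM Ro-20-1724 for 0.5hr at room temperature. cAMP was measured by HTRF competition, 1hr.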

Assay [18] concerns the target D(2) dopamine receptor (Homo sapiens) (UniProt P14416). The experiment in a line: Dopamine D2 receptor (DRD2) small molecule agonists, cell-based qHTS assay (AID 1963594). Further: nearly all actives have a fitted effect of over 35% in size. In a few lines:
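cAMP accumulation in DRD2-HEK293 cells measured by HTRF after 1 h detection; compounds added 10 min before NKH477 (200nM […]) forskolin-analogue stimulation, 30 min at room temperature, with Ro20-1724 present at 0.1 mM final.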

Assay [19] has the same target. Briefly: Dopamine D2 receptor (DRD2) small molecule antagonists, cell-based qHTS assay (AID 1963595; active means well fitted inhibition curve with a large enough effect in the signal ratio in the repeat runs, with a control signal flat; the % refers to the signal ratio). Summed up: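 Human DRD2 antagonist qHTS measuring cAMP by HTRF. The cells are exposed to compound for 10 min, then to NKH477 (200 nM) and quinpirole (12 nM) for 30 min at RT, with Ro20-1724 (0.1 mM) present throughout.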

KiSS-1 receptor (Homo sapiens), sequence (Q969F8 whole entry, looked up): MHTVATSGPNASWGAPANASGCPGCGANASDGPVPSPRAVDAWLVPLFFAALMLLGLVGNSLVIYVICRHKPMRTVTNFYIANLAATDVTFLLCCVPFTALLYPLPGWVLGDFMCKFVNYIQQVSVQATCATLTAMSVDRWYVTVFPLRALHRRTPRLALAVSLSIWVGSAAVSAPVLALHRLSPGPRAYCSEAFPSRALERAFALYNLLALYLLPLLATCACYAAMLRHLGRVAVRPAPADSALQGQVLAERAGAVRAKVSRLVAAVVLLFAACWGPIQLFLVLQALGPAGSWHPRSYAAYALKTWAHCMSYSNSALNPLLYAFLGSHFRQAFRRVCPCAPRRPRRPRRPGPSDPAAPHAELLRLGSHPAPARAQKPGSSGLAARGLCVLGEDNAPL
5-hydroxytryptamine receptor 2A (Homo sapiens), sequence (P28223 whole entry, looked up): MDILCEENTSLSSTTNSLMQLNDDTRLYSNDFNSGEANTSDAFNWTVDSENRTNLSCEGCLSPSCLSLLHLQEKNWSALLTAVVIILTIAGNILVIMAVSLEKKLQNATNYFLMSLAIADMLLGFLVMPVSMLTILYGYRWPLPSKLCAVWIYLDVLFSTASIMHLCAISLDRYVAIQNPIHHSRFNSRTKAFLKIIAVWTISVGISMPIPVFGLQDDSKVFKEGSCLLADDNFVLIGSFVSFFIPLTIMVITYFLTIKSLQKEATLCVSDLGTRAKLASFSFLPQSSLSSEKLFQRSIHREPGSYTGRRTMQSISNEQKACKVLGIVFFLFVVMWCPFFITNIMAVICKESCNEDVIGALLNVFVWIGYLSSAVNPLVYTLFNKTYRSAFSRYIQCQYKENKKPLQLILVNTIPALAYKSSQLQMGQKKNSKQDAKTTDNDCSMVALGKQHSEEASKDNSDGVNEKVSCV
Beta-2 adrenergic receptor (Homo sapiens), sequence (P07550 whole entry, looked up): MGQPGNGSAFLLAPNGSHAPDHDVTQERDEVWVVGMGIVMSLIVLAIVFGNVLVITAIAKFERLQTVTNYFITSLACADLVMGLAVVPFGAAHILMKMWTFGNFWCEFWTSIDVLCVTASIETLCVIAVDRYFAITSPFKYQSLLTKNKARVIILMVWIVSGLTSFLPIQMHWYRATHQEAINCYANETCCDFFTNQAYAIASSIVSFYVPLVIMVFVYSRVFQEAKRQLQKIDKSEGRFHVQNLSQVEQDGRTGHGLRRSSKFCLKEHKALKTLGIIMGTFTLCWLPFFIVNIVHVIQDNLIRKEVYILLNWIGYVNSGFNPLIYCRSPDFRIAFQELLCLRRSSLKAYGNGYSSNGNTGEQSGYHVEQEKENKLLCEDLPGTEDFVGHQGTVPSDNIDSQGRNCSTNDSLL
D(2) dopamine receptor (Homo sapiens), sequence (P14416 whole entry, looked up): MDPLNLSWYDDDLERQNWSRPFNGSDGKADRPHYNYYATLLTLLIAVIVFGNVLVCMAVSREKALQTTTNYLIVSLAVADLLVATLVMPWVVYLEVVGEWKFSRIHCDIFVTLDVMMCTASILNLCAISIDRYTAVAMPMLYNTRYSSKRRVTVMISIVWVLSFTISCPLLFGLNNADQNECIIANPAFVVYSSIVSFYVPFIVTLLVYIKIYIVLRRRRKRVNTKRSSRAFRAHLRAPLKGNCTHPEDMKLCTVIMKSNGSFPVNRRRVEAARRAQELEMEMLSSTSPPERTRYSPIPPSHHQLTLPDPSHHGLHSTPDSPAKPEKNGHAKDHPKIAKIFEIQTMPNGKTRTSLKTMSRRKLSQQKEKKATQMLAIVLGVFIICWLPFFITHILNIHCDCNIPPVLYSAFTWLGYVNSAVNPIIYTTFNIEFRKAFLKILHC
Gonadotropin-releasing hormone receptor (Homo sapiens), sequence (P30968 whole entry, looked up): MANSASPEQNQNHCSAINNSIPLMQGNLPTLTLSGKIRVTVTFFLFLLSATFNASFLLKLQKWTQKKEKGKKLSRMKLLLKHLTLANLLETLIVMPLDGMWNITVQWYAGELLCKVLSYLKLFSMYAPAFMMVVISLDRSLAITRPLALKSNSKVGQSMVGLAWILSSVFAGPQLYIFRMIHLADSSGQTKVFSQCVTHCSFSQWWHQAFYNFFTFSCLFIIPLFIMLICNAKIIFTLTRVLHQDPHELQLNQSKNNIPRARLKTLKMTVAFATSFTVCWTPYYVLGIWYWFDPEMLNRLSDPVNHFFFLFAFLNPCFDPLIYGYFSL
Muscarinic acetylcholine receptor M1 (Homo sapiens), sequence (P11229 whole entry, looked up): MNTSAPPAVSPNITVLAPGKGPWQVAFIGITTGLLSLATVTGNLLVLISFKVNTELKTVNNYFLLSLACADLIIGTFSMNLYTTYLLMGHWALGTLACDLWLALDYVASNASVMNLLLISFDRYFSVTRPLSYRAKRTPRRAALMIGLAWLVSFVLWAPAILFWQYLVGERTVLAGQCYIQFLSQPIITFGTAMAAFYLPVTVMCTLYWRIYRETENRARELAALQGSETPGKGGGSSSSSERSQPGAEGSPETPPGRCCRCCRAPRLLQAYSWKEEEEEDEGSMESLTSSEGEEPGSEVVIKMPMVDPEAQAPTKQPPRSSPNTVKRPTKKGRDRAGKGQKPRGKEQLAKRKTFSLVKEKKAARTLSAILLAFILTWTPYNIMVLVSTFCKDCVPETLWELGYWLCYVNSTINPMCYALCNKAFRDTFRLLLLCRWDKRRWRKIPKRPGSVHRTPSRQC

Regarding `CC(=O)O[C@@H]1C(=O)O[C@@H]2[C@H]1OC(=O)[C@@H]2OC(C)=O`, the Potency result in assay [1], in assay [3], in assay [6], in [7], in assay [8] and in assay [9] was “inactive” each time. Moreover, the Potency result in assay [10], in assay [12], in assay [13], in [14], in [15] and in [16] was “inactive” each time. Also, the Potency entry in [17], in assay [18] and in assay [19] was “inactive” each time. Further, the Potency in assay [2] was 29.8 µM (active); in [11], 0.756 µM (active). Besides, the outcome in assay [4] and in [5] was inactive.

On to `CC(Cl)C(Cl)Cl` (stereo not drawn), for which the Potency result in assay [1], in assay [2], in [3], in [6], in assay [7] and in [8] was “inactive” throughout. Also, the Potency result in assay [9], in assay [10], in assay [11], in [12], in [13] and in [14] was “inactive” throughout. Also, the Potency result in assay [15], in [16], in [18] and in [19] was “inactive” in each case. The outcome in assay [4] and in assay [5] was inactive.

Consider `CO[Si](CCC1CCC2OC2C1)(OC)OC` (stereo not drawn), for which the Potency result in assay [1], in assay [2], in assay [3], in assay [6], in assay [7] and in assay [8] was “inactive” each time. In addition, the Potency result in assay [9], in [10], in [11], in assay [12], in assay [13] and in [14] was “inactive” each time. Besides, the Potency entry in assay [15], in assay [16], in assay [18] and in assay [19] was “inactive” throughout. In addition, the result in [4] and in assay [5] was inactive.

Consider `CCCS(=O)c1ccc2nc(NC(=O)OC)[nH]c2c1` (stereo not drawn), for which the Potency result in assay [1], in [2], in [3], in [6], in assay [7] and in [8] was “inactive” in each case. For the same compound, the Potency result in [9], in assay [10], in assay [11], in assay [12], in assay [13] and in assay [14] was “inactive” throughout. Further, the Potency result in [16], in assay [17] and in [19] was “inactive” in each case. Also, the result in assay [4] and in assay [5] was inactive.

Turning to `ClC(Cl)(Br)Br`, the Potency result in assay [1], in assay [2], in assay [3], in assay [6], in assay [7] and in assay [8] was “inactive” in each case. In addition, the Potency entry in assay [9], in assay [10], in assay [11], in assay [12], in [13] and in assay [14] was “inactive” each time. Also, the Potency result in [15], in assay [16], in assay [18] and in assay [19] was “inactive” throughout. Further, the result in assay [4] and in assay [5] was inactive.

Consider `CCCCCCCC`, for which the Potency entry in assay [1], in assay [2], in assay [3], in assay [6], in assay [7] and in [8] was “inactive” throughout. The Potency result in [9], in assay [10], in assay [11], in [12], in assay [13] and in [14] was “inactive” each time. Also, the Potency result in assay [15], in [16], in [18] and in [19] was “inactive” throughout. In addition, the outcome in assay [4] and in assay [5] was inactive.

With `CC(=O)OC(C)(C)Cc1ccccc1`, the Potency entry in assay [1], in assay [2], in assay [3], in assay [6], in [7] and in assay [8] was “inactive” each time. Also, the Potency result in [9], in [10], in [11], in [12], in assay [13] and in assay [14] was “inactive” throughout. The Potency result in assay [15], in assay [16] and in assay [18] was “inactive” throughout. Besides, the result in assay [4] and in assay [5] was inactive.

Turning to `Brc1ccccn1`, the Potency entry in assay [1], in assay [2], in assay [3], in [6], in assay [7] and in [8] was “inactive” throughout. Besides, the Potency entry in assay [9], in assay [10], in assay [11], in assay [12], in assay [13] and in [14] was “inactive” each time. In addition, the Potency result in [15], in assay [16], in [18] and in assay [19] was “inactive” each time. Further, the outcome in [4] and in assay [5] was inactive.
